Measurements reported in PMC9911399, “Two distinct binding modes provide the RNA-binding protein RbFox with extraordinary sequence specificity”.
Positions count from the first letter of the chain named. Over roughly 16,000 sequences, “ka relative to ugcaugu” has its median near 0.096; the highest 2% begin near 0.35. This is one part of a sample in which the highest values are shown more often than they occur.

T1: RBFOX1 RRM RbFoxmut (Fox-RRM*) (Homo sapiens, UniProt Q9NWB1 109-208, R118D;E147R;N151S;E152T)
T1 sequence: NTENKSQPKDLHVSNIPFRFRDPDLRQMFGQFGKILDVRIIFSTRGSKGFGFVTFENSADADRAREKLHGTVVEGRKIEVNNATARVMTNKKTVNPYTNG

B1: GUAUUUU (DNA:RNA)
RNA: GGGAGACCGGAAUUCAGAUUGUCCGUAUUUUUUAAAUCCCGUCGUAGCCACCA
DNA 1: CAATCTGAATTCCGGTCTCCC
DNA 2: TGGTGGCTACGACGGGATT
B2: AGGAGGA (DNA:RNA)
RNA: GGGAGACCGGAAUUCAGAUUGUCCAGGAGGAUUAAAUCCCGUCGUAGCCACCA
DNA 1: CAATCTGAATTCCGGTCTCCC
DNA 2: TGGTGGCTACGACGGGATT
B3: AGGAGAC (DNA:RNA)
RNA: B2 RNA with G30A, A31C
DNA 1: CAATCTGAATTCCGGTCTCCC
DNA 2: TGGTGGCTACGACGGGATT
B4: AGGGAUG (DNA:RNA)
RNA: B2 RNA with A28G, G29A, G30U, A31G
DNA 1: CAATCTGAATTCCGGTCTCCC
DNA 2: TGGTGGCTACGACGGGATT
B5: AGGAAUG (DNA:RNA)
RNA: B2 RNA with G29A, G30U, A31G
DNA 1: CAATCTGAATTCCGGTCTCCC
DNA 2: TGGTGGCTACGACGGGATT
B6: AGGAUUG (DNA:RNA)
RNA: B2 RNA with G29U, G30U, A31G
DNA 1: CAATCTGAATTCCGGTCTCCC
DNA 2: TGGTGGCTACGACGGGATT
B7: AGGAUGU (DNA:RNA)
RNA: B2 RNA with G29U, A31U
DNA 1: CAATCTGAATTCCGGTCTCCC
DNA 2: TGGTGGCTACGACGGGATT
B8: AGGGGGA (DNA:RNA)
RNA: B2 RNA with A28G
DNA 1: CAATCTGAATTCCGGTCTCCC
DNA 2: TGGTGGCTACGACGGGATT
B9: AGGAAUC (DNA:RNA)
RNA: B2 RNA with G29A, G30U, A31C
DNA 1: CAATCTGAATTCCGGTCTCCC
DNA 2: TGGTGGCTACGACGGGATT
B10: ACCAGGA (DNA:RNA)
RNA: B2 RNA with G26C, G27C
DNA 1: CAATCTGAATTCCGGTCTCCC
DNA 2: TGGTGGCTACGACGGGATT
B11: UACUCAU (DNA:RNA)
RNA: B1 RNA with G25U, U26A, A27C, U29C, U30A
DNA 1: CAATCTGAATTCCGGTCTCCC
DNA 2: TGGTGGCTACGACGGGATT
B12: CUACUCU (DNA:RNA)
RNA: B1 RNA with G25C, U28C, U30C
DNA 1: CAATCTGAATTCCGGTCTCCC
DNA 2: TGGTGGCTACGACGGGATT
B13: ACAGGAC (DNA:RNA)
RNA: B2 RNA with G26C, G27A, A28G, G30A, A31C
DNA 1: CAATCTGAATTCCGGTCTCCC
DNA 2: TGGTGGCTACGACGGGATT
B14: GGGAGUU (DNA:RNA)
RNA: B2 RNA with A25G, G30U, A31U
DNA 1: CAATCTGAATTCCGGTCTCCC
DNA 2: TGGTGGCTACGACGGGATT
B15: CUCGGGU (DNA:RNA)
RNA: B2 RNA with A25C, G26U, G27C, A28G, A31U
DNA 1: CAATCTGAATTCCGGTCTCCC
DNA 2: TGGTGGCTACGACGGGATT
B16: AACUACA (DNA:RNA)
RNA: B2 RNA with G26A, G27C, A28U, G29A, G30C
DNA 1: CAATCTGAATTCCGGTCTCCC
DNA 2: TGGTGGCTACGACGGGATT
B17: GCUCAGC (DNA:RNA)
RNA: B2 RNA with A25G, G26C, G27U, A28C, G29A, A31C
DNA 1: CAATCTGAATTCCGGTCTCCC
DNA 2: TGGTGGCTACGACGGGATT
B18: GGGUUUU (DNA:RNA)
RNA: B1 RNA with U26G, A27G
DNA 1: CAATCTGAATTCCGGTCTCCC
DNA 2: TGGTGGCTACGACGGGATT
B19: GGGUUGU (DNA:RNA)
RNA: B1 RNA with U26G, A27G, U30G
DNA 1: CAATCTGAATTCCGGTCTCCC
DNA 2: TGGTGGCTACGACGGGATT
B20: GGGGGGU (DNA:RNA)
RNA: B2 RNA with A25G, A28G, A31U
DNA 1: CAATCTGAATTCCGGTCTCCC
DNA 2: TGGTGGCTACGACGGGATT
B21: GUCCGGG (DNA:RNA)
RNA: B2 RNA with A25G, G26U, G27C, A28C, A31G
DNA 1: CAATCTGAATTCCGGTCTCCC
DNA 2: TGGTGGCTACGACGGGATT
B22: GGGUUUG (DNA:RNA)
RNA: B1 RNA with U26G, A27G, U31G
DNA 1: CAATCTGAATTCCGGTCTCCC
DNA 2: TGGTGGCTACGACGGGATT
B23: GUCGGGU (DNA:RNA)
RNA: B1 RNA with A27C, U28G, U29G, U30G
DNA 1: CAATCTGAATTCCGGTCTCCC
DNA 2: TGGTGGCTACGACGGGATT
B24: AAGCAAG (DNA:RNA)
RNA: B2 RNA with G26A, A28C, G29A, G30A, A31G
DNA 1: CAATCTGAATTCCGGTCTCCC
DNA 2: TGGTGGCTACGACGGGATT
B25: UGCCAGG (DNA:RNA)
RNA: B2 RNA with A25U, G27C, A28C, G29A, A31G
DNA 1: CAATCTGAATTCCGGTCTCCC
DNA 2: TGGTGGCTACGACGGGATT
B26: UCCCAGC (DNA:RNA)
RNA: B2 RNA with A25U, G26C, G27C, A28C, G29A, A31C
DNA 1: CAATCTGAATTCCGGTCTCCC
DNA 2: TGGTGGCTACGACGGGATT
B27: AAUUCGA (DNA:RNA)
RNA: B2 RNA with G26A, G27U, A28U, G29C
DNA 1: CAATCTGAATTCCGGTCTCCC
DNA 2: TGGTGGCTACGACGGGATT
B28: GGUACUG (DNA:RNA)
RNA: B2 RNA with A25G, G27U, G29C, G30U, A31G
DNA 1: CAATCTGAATTCCGGTCTCCC
DNA 2: TGGTGGCTACGACGGGATT
B29: CGCAUCU (DNA:RNA)
RNA: B2 RNA with A25C, G27C, G29U, G30C, A31U
DNA 1: CAATCTGAATTCCGGTCTCCC
DNA 2: TGGTGGCTACGACGGGATT
B30: GCAUCUU (DNA:RNA)
RNA: B1 RNA with U26C, U29C
DNA 1: CAATCTGAATTCCGGTCTCCC
DNA 2: TGGTGGCTACGACGGGATT
B31: GCGCAUC (DNA:RNA)
RNA: B1 RNA with U26C, A27G, U28C, U29A, U31C
DNA 1: CAATCTGAATTCCGGTCTCCC
DNA 2: TGGTGGCTACGACGGGATT
B32: CCGCAUC (DNA:RNA)
RNA: B2 RNA with A25C, G26C, A28C, G29A, G30U, A31C
DNA 1: CAATCTGAATTCCGGTCTCCC
DNA 2: TGGTGGCTACGACGGGATT
B33: GCAUAUC (DNA:RNA)
RNA: B1 RNA with U26C, U29A, U31C
DNA 1: CAATCTGAATTCCGGTCTCCC
DNA 2: TGGTGGCTACGACGGGATT
B34: GCAUCUC (DNA:RNA)
RNA: B1 RNA with U26C, U29C, U31C
DNA 1: CAATCTGAATTCCGGTCTCCC
DNA 2: TGGTGGCTACGACGGGATT

The binders below were run against T1, RBFOX1 RRM RbFoxmut (Fox-RRM*) (assay: EMSA; HiTS-Eq, 1 nM pool, 10 min; buffer printed only for the single-RNA assays: 10 mM Tris pH 7.5, 150 mM NaCl, 3.4 mM EDTA, 0.001% NP-40, 30 C). Details: tags: His6 N-terminal (pET28a); label: 5' 32P.
Procedure, shortened: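 Purified wild-type or mutant RbFox RRM at increasing concentrations was equilibrated with 1 nM of 5′-radiolabelled RNA carrying 7 randomized nucleotides for 10 min in 50 µL. Unbound RNA was separated by 8% native PAGE and sequenced. Relative association constants came from read-count changes of each RNA species compared with the control reaction, normalised to the cognate motif.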

Row | Binder | binding signal
1 | B1 | 0.118 KA relative to UGCAUGU
2 | B2 | 0.084 KA relative to UGCAUGU
3 | B3 | 0.0904 KA relative to UGCAUGU
4 | B4 | 0.476 KA relative to UGCAUGU
5 | B5 | 1.4 KA relative to UGCAUGU
6 | B6 | 0.583 KA relative to UGCAUGU
7 | B7 | 0.339 KA relative to UGCAUGU
8 | B8 | 0.149 KA relative to UGCAUGU
9 | B9 | 0.261 KA relative to UGCAUGU
10 | B10 | 0.0755 KA relative to UGCAUGU
11 | B11 | 0.0982 KA relative to UGCAUGU
12 | B12 | 0.0641 KA relative to UGCAUGU
13 | B13 | 0.0906 KA relative to UGCAUGU
14 | B14 | 0.09 KA relative to UGCAUGU
15 | B15 | 0.0903 KA relative to UGCAUGU
16 | B16 | 0.121 KA relative to UGCAUGU
17 | B17 | 0.0895 KA relative to UGCAUGU

Row | Binder | binding signal
18 | B18 | 0.0749 KA relative to UGCAUGU
19 | B19 | 0.448 KA relative to UGCAUGU
20 | B20 | 0.0952 KA relative to UGCAUGU
21 | B21 | 0.0861 KA relative to UGCAUGU
22 | B22 | 0.741 KA relative to UGCAUGU
23 | B23 | 0.132 KA relative to UGCAUGU
24 | B24 | 0.103 KA relative to UGCAUGU
25 | B25 | 0.0858 KA relative to UGCAUGU
26 | B26 | 0.1 KA relative to UGCAUGU
27 | B27 | 0.0737 KA relative to UGCAUGU
28 | B28 | 0.112 KA relative to UGCAUGU
29 | B29 | 0.395 KA relative to UGCAUGU
30 | B30 | 0.33 KA relative to UGCAUGU
31 | B31 | 0.49 KA relative to UGCAUGU
32 | B32 | 0.258 KA relative to UGCAUGU
33 | B33 | 0.073 KA relative to UGCAUGU
34 | B34 | 0.135 KA relative to UGCAUGU
